# Measurements reported in paper PMC4336329 (PLoS ONE, 2015).
# Screen size: about 310,000 compounds; about 14,000 (4.5%) showed an effect of 50% or more. The effect is printed as a negative number. The list comes from a sample in which strong results are over-represented; it also holds similar structures and randomly drawn compounds.
# Biological target: human ether-à-go-go-related gene (hERG) potassium channel (human, UniProt Q12809)
# Assay: primary screen, population patch clamp on CHO cells stably expressing hERG; higher = less effect of the substance
# 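Also: peak tail current of the secondary pulse compared with the same well before compound.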
# Chain of human ether-à-go-go-related gene (hERG) potassium channel (Q12809 whole entry, looked up): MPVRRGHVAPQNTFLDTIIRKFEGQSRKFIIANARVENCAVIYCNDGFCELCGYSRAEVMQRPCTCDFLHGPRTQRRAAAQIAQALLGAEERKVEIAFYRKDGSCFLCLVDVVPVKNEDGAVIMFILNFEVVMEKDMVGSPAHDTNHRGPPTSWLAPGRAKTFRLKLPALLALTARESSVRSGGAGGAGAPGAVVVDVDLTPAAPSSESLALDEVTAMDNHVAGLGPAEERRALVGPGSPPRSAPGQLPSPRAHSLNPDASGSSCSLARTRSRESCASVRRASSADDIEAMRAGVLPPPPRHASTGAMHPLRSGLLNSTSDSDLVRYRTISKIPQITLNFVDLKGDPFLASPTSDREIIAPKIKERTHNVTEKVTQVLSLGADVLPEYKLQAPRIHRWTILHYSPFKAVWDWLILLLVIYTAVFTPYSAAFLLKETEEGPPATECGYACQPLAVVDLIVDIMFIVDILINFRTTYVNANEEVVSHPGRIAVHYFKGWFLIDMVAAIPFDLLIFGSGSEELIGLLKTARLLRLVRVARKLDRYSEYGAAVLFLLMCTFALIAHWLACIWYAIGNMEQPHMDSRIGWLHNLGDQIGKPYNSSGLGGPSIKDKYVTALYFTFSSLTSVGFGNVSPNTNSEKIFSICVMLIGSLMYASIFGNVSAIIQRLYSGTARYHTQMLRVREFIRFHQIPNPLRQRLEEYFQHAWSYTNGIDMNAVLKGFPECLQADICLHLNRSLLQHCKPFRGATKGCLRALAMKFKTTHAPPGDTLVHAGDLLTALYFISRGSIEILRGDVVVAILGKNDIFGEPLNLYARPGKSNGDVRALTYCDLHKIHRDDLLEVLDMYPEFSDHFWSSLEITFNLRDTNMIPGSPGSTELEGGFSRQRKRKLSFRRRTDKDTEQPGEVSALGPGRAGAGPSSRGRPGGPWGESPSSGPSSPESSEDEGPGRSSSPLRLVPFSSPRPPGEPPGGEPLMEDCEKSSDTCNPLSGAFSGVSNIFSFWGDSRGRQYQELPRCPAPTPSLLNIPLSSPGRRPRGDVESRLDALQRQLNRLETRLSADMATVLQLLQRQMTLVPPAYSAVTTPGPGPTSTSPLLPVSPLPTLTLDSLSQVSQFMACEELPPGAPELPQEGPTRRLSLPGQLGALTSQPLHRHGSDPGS
row,SMILES,"hERG current change (%, negative = inhibition) at 10uM"
1,CSc1ccc(N2CCN(CCCNC(=O)Nc3ccccc3F)CC2)cc1,-49.1%
2,COc1cccc(OCC(O)CN2CCC(CN3C(=O)c4cccc5cccc(c45)C3=O)CC2)c1.Cl (stereo not drawn),-72.3%
3,O=S(=O)(Nc1nc2ccccc2nc1Nc1ccc(N2CCOCC2)cc1)c1cc(Cl)ccc1Cl,-0.376%
4,Cc1cccnc1NC(=O)c1ccc(Cl)c(S(=O)(=O)N2CCCC2)c1,-9.58%
5,CC1CCCC(C)N1CCCNC(=O)c1ccc2nc(N3CCOCC3)sc2c1 (stereo not drawn),-10.3%
6,O=C(CN1CCOCC1)Nc1ccccc1Cl,-8.73%
7,CN(CCOc1ccccc1)CC(O)COc1ccccc1 (stereo not drawn),10.8%
8,CCCCn1cnc2c([nH]c3ccccc32)c1=O,15.7%
9,COCCNC(=O)CN1C(=O)COc2ccc(Cl)cc21,21.8%
10,COc1ccc(OCC(O)CNCc2ccco2)cc1 (stereo not drawn),1.32%
11,CC12CC3CC(C)(C1)CC(C(=O)NCc1cccnc1)(C3)C2,-11.6%
12,Cn1c(N)c(C(=O)COC(=O)CSc2ccc(Cl)cc2)c(=O)n(C)c1=O,-61.2%
13,COc1ccc(C(=O)N2CCN(Cc3cn[nH]c3-c3ccc(OC)cc3F)CC2)cc1,-38.3%
14,CC(C)Nc1nnc(SCC(=O)/C=C2\N(C)c3ccccc3C2(C)C)s1,-65.1%
15,O=S(=O)(Nc1ccc2c(c1)OCCO2)c1cccc2nsnc12,-11.2%
16,CC(C)C(=O)N1CCN(c2ccccc2NC(=S)NC(=O)Cc2ccccc2)CC1,-4.92%
17,COc1cccc(/C=C2\SC(=O)N(CC(=O)NCCCn3ccnc3)C2=O)c1,-31.6%
18,CC(C(=O)Nc1cccc(S(=O)(=O)N2CCOCC2)c1)N1CCN(C)CC1 (stereo not drawn),-5.23%
19,CN(C)S(=O)(=O)c1ccc(C(=O)Nc2ccc3c(c2)CCC3)cc1,-52%
20,O=C1NC(=O)C(=Cc2ccc3c(c2)OCO3)C(=O)N1,15.3%
21,CC1=NN(Cc2cc(C(C)(C)C)c(O)c(C(C)(C)C)c2)C(=O)C1,17.2%
22,Cc1ccc(CNC(=O)CSc2nc3ccsc3c(=O)n2NC(=O)c2ccccc2)cc1,-9.41%
23,CCOC(=O)CC1COCCN1C(=O)c1cc(COc2ccc(F)c(F)c2)on1 (stereo not drawn),-61.5%
24,O=C(NCc1cccnc1)/C(=C/c1ccc(Cl)cc1)NC(=O)c1ccccc1,-68.5%
25,CN(C)C=O.NS(=O)(=O)c1cccc(NC(=O)CSc2nc3nc(-c4cccs4)cc(C(F)(F)F)c3c(=O)[nH]2)c1,7.85%
26,O=C(COC(=O)c1ccccn1)Nc1ccc2c(c1)OCO2,-65.5%
27,O=C(Oc1c(-c2ccccc2)c(=O)n2c3c(cccc13)CC2)c1ccco1,-62%

row,SMILES,"hERG current change (%, negative = inhibition) at 10uM"
1,COc1cc(/C=N/NC(=O)c2nnn(-c3nonc3N)c2C(C)C)ccc1O,-2.72%
2,Cn1c(SCc2ccc([N+](=O)[O-])cc2)nc2c(c1=O)SCC2,-67.5%
3,CCN1CCN(c2ccc(S(=O)(=O)N3CCCCC3)cc2NC(=O)c2cccc(C)c2[N+](=O)[O-])CC1,-28.8%
4,COc1ccccc1NC(=O)C1CCCN(S(=O)(=O)c2ccc(-n3cnnn3)cc2)C1 (stereo not drawn),-46.8%
5,Cc1ccc(S(=O)(=O)/C(C#N)=C/c2c(N3CCOCC3)nc3c(C)cccn3c2=O)cc1,-56%
6,CC1CCCCC1NC(=O)COC(=O)CCC(=O)c1cccs1 (stereo not drawn),17.3%
7,COC(=O)c1ccsc1NC(=O)CS(=O)(=O)c1ccccc1,-10.1%
8,CN(c1ccccc1)c1nc(N)c([N+](=O)[O-])c(Nc2cccc(F)c2)n1,24%
9,Cc1ccc(C(C(=O)NCC2CCCO2)N(Cc2ccccc2)C(=O)c2ccc(-c3ccccc3)[nH]2)o1 (stereo not drawn),-7.63%
10,c1ccc(-c2c(-c3ccccc3)n(Cc3ccco3)c3ncnc(NCCCn4ccnc4)c23)cc1,-71.6%
11,COC(=O)c1cc2c(N)c(C(=O)c3ccccc3)sc2nc1C(OC)OC,0.631%
12,O=C(CN1CCN(c2ccccc2)CC1)NC(=O)NCc1ccco1,9.72%
13,COc1ccc(CN2CCN(C(c3ccc(F)cc3)c3ccc(F)cc3)CC2)c(OC)c1OC.Cl,-13.3%
14,Nc1c2c(nc3sc4c(c13)CCCC4)CCCCC2,-6.3%
15,COc1ccc(S(=O)(=O)N2CCOCC2)cc1NC(=O)c1ccc2c(c1)OCO2,12.6%
16,CCCc1nnc(NC(=O)CCC(=O)NCc2ccccc2OC)s1,21.4%
17,O=C(CCc1ccccc1)Nc1ccc(NC(=O)C2CCCCC2)nc1,7.57%
18,COc1nnc(-c2ccc(N3CCOCC3)c(NC(C)=O)c2)c2ccccc12,-1.4%
19,COCCN=c1scc(-c2cccs2)n1/N=C(\C)c1ccco1,-2.51%
20,Cc1nnc2ccc(Oc3ccc(-c4ccccc4)cc3)nn12,-5.63%
21,O=C(CSc1nc(Nc2ccccc2)nc(N2CCOCC2)n1)N1CCc2ccccc21,-1.62%
22,CCC(C)(C(=O)NC1CCCCC1)N(C(=O)CC1NC(=O)NC1=O)c1c(C)n(C)n(-c2ccccc2)c1=O (stereo not drawn),12.8%
23,O=C(CSc1ccccc1Cl)NC1CCCc2ccccc21 (stereo not drawn),-1.17%
24,c1ccc(-c2nnc(OCC3CCCO3)c3ccccc23)cc1 (stereo not drawn),-10.8%
25,CCn1c(Cc2ccccc2)nnc1SCC(=O)Nc1ccc(N2CCOCC2)c(Cl)c1,-5.94%
26,CCS(=O)(=O)c1nc(S(=O)(=O)c2ccc(C)cc2)c(N2CCC3(CC2)OCCO3)s1,-35.4%
27,O=C1CN(C(=O)COC(=O)Cc2ccsc2)c2ccccc2N1,-4.05%
